Screening results as filed in PubChem.
SARS 3CLpro inh = SARS-CoV 3CLpro protease inhibition | recombinant SARS-CoV 3CLpro, quenched FRET peptide cleavage | P0C6X7 | inhibition, % at 6 µM | 290,000 compounds, 0.14% hits; in the data active means inhibition above about 12%
MazF activator = increases E. coli MazEF RNase cleavage of RNA. P0AE70. 350,000 compounds, 0.32% hits. activation, % at 20 µM. FAM/BHQ RNA-DNA oligo cleavage fluorescence, 5 h; in the data active means activation above about 50%
Target sequence (P0AE70 whole entry, looked up): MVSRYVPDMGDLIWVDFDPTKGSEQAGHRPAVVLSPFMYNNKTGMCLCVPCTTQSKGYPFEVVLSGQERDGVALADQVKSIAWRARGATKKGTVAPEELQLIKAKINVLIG
PrP UTR inh = suppresses PrP 5' UTR mRNA reporter expression. 340,000 compounds, 0.35% hits. cell-based PrP 5' UTR mRNA reporter, plate reader. inhibition, % (test concentration not listed). AID 488862; in the data active means inhibition above about 52%; further: 0 = median of the neutral control wells
PrPC TRFRET = inhibitors of human cell surface prion protein PrPC; TR-FRET read-out; 370,000 compounds, 0.43% hits; inhibition, % at 13.8 µM; in the data active means inhibition above about 24%; further: 0% = median of the test wells and 100% = reference compound wells
Mtb hypoxia rep = Mtb hypoxia fluorescent reporter inhibition; fluorescence inhibition, % (concentration not given with the values); 300,000 compounds, 0.1% hits; M. tuberculosis hypoxia-regulated fluorescent reporter, fluorescence; in the data active means fluorescence inhibition mostly above about 23%, no sharp cut-off; inactive means mostly below about 17%
VHR inh abs = blocks human VHR1 dual specificity phosphatase; recombinant VHR phosphatase, pNPP absorbance; inhibition, % at 13.3 µM; 290,000 compounds, 0.52% hits; in the data active means inhibition above about 50%
Target sequence (P51452 whole entry, looked up): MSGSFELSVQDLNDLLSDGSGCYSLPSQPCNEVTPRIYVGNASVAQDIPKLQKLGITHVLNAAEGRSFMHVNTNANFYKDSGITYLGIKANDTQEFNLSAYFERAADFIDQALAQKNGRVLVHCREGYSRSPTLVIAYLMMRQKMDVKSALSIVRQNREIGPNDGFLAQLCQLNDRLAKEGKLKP
Starred values were filed as active, the others as inactive; . = no result shown. This is a sample that favours compounds with a hit; in the whole collection about 1.5% have one here.

SMILES	SARS 3CLpro inh	MazF activator	PrP UTR inh	PrPC TRFRET	Mtb hypoxia rep	VHR inh abs
O=C(NCCCN1CCOCC1)c1ccc2c(c1)N(Cc1ccccc1)C(=O)c1ccccc1S2=O (stereo unspecified)	-2	-22	7	1	-17	60*
COc1ccc(C2CC(=O)C=C(c3cccc(C#N)c3)C2)cc1 (stereo unspecified)	.	.	.	.	3	.
CC(=O)n1cc(C2C=C(C(=O)N3CCN(Cc4ccccc4)CC3)OC(OCc3ccc(CO)cc3)C2)c2ccccc21 (stereo unspecified)	.	.	.	.	-10	.
Cc1ccc(NC(=O)c2ccc(NCCN)c([N+](=O)[O-])c2)cc1	1	13	-25	-33	.	0
COc1ccccc1N1CCN(N=C/C(Br)=C/c2ccccc2)CC1	.	.	.	.	14	.
Cc1ccccc1N=C1NC(=O)/C(=C/c2cccn2-c2cccc(C(=O)O)c2)S1	-3	-16	-29	8	-3	56*
CCC1CCCCN1CCCNC(=O)CCC(=O)N1CC(C)Oc2ccccc21 (stereo unspecified)	-2	-13	-9	-4	2	53*
COC(=O)c1[nH]c2ccccc2c1CN1CCOCC1	-1	0	-46	6	4	56*
COc1cc(C(=O)N2CCCN(C)CC2)cc(OC)c1C	0	0	-3	0	1	57*
C=CCNC(=O)c1ccc(CSc2nc3ccccc3s2)cc1	4	-6	-57	10	9	10
COc1cc(C=C2SC(=O)N(Cc3ccccc3)C2=O)ccc1OCc1ccncc1	.	.	.	.	-3	.
COc1cc(/C=C(\C#N)c2nc3ccccc3[nH]2)ccc1OC(=O)c1ccco1	-7	56*	-76	-11	-6	-11
Cc1cccc2cc(CN(CC3CCCO3)C(=O)c3cccnc3)c3nnnn3c12 (stereo unspecified)	1	-4	-18	3	-5	21
CCC1CN(C(=O)NCc2ccc(C)cc2)c2cc(Cl)ccc2O1 (stereo unspecified)	7	-7	-16	-2	-2	-12
Oc1ccc(N2CCN(CC(O)c3ccccc3)CC2)cc1 (stereo unspecified)	-5	11	-10	-2	5	50*
CCN1/C(=C/C=C/c2sc3ccccc3[n+]2CC)Sc2ccccc21	.	-457	17	.	.	.
COc1ccc(C(=O)OCC[N+]2(C)CCOCC2)cc1	-2	3	7	-4	2	53*
CCN(CC)CCOC(=O)c1ccc(NC(=O)C2(c3ccccc3)CCCC2)cc1	-6	-14	-16	0	-1	54*
CC(c1ccccc1)c1nnc(NC(=O)c2ccc3c(c2)OCO3)s1 (stereo unspecified)	7	0	-27	0	5	9
CCN(CC)CCn1c(=O)n(-c2ccc(Cl)cc2)c(=O)c2c3c(sc21)CN(C)CC3	-2	660*	-8	4	10	0
CCN1CCSc2ccc(C(=O)NCc3ccc(OC(C)C)cc3)cc21	3	-5	-15	6	-1	53*
O=c1[nH]c2cc3c(cc2cc1CN(Cc1cccnc1)Cc1nnnn1Cc1ccco1)OCCO3	-2	54*	.	3	4	35
CC(C)c1ccc(NC(=O)CCNC(=O)N2CC(=O)Nc3ccccc32)cc1	-1	-8	-5	-2	-2	51*
CCN1/C(=C/c2ccc3cc(C)ccc3[n+]2CC)Sc2cc(C)c(C)cc21	-35	71*	6	1	40*	22
Cc1ccc(NCc2nc3ccccc3n2C)cc1	-2	2	-41	-3	.	-9
SMILES	SARS 3CLpro inh	MazF activator	PrP UTR inh	PrPC TRFRET	Mtb hypoxia rep	VHR inh abs
COc1ccc(C2C3C(=O)N(C(C)(C)C)C(=O)C3[C@]3(Cc4ccc(Cl)cc4)C(=O)N(c4cccc(F)c4)C(=O)N23)cc1 (stereo partly specified)	.	.	.	.	0	.
O=C1c2ccccc2C(Nc2ccc(S(=O)(=O)N3CCCCCC3)cc2)N1c1ccccn1 (stereo unspecified)	-1	94*	-9	-5	6	27
COC(=O)C1C[C@@]2(O)C(O)C(O)C(O)CC2N1Cc1cccc2ccccc12 (stereo partly specified)	.	.	.	.	18	.
COc1ccc(C(=O)Nc2nc(C)c3cc4c(cc3n2)OCO4)cc1	0	-8	-12	1	38*	3
CCCCOc1ccc(C(=O)NC2CCCCN(Cc3ccc(C)cc3)C2=O)cc1 (stereo unspecified)	.	.	.	2	.	.
CN1/C(=C\C=C\C2=[N+](C)c3ccc4ccccc4c3C2(C)C)C(C)(C)c2ccccc21	-5	.	.	.	.	19
O=c1cc2c(=O)oc3cc(O)c(O)oc3c2c(O)c1O	0	55*	-4	-8	3	112*
CN(C)S(=O)(=O)Oc1cccc(C(=O)Nc2ccccc2Cl)c1	6	-4	-46	4	-1	7
CCOc1ccc(CN2C(=O)c3ccccc3C2=O)cc1C(=O)Nc1nnc(SCC)s1	2	0	-11	1	-5	-5
COc1ccc2cc(C(=O)N3CCc4ccccc43)[nH]c2c1	-5	7	.	-4	24	53*
Cc1ccccc1C1C(C#N)=C2N=C(N)c3c(sc4c3CCCCC4)N2C2=C1C(=O)CC(C)(C)C2 (stereo unspecified)	0	165*	-24	-2	-2	27
Cc1ccc(C)c(-n2c3nc(=O)n(C)c(=O)c-3cc3ccccc32)c1	-3	-4	-33	-26	-11	1
Cc1ccc2nc(-c3cccnc3)cc(C(=O)Nc3ccc(F)cc3C)c2c1	4	10	0	5	5	53*
COc1ccc(NC2CCCN(C(=O)CCc3ccncc3)C2)cc1OC (stereo unspecified)	-8	-7	-8	-12	0	54*
COC(=O)C1=C(c2ccccc2OCc2ccccc2)CC2CCC1N2C(=O)NCc1ccccc1 (stereo unspecified)	.	.	.	.	4	.
Cc1ccccc1OCC(=O)N/N=C/c1ccc([N+](=O)[O-])o1	-4	-3	-3	-28	.	52*
O=C(O)CC(C(=O)O)N1C(=O)/C(=C/C=C/c2ccco2)SC1=S (stereo unspecified)	3	-25	-7	4	7	54*
Cn1c(=O)[nH]c(=O)c2c1nc(SCC(N)=O)n2Cc1cccc(Br)c1	2	10	-12	-3	1	52*
Cc1nc2nc(-c3ccc(F)cc3)cn2nc1C	0	-9	27	-12	6	-8
COc1cc(C=NNC(=O)c2ccoc2C)ccc1OCCN1CCCCC1	.	.	.	.	-5	.
COc1ccc(C(=O)c2c3ccccc3[n+]([O-])n2CCC(N)=O)cc1	.	4	-15	-5	19	.
Cc1ccc(S(=O)(=O)Oc2ccc(C=C(NC(=O)c3ccccc3)C(=O)Nc3ccccc3)cc2)cc1	.	.	.	.	9	.
O=C(Nc1c(C(=O)C2CC2)oc2ccccc12)c1ccc(Cl)cc1	-5	-10	-5	-4	.	51*
COc1ccc(C(=O)N/N=C\c2coc3ccc(C)cc3c2=O)cc1	-3	75*	-10	-2	.	19
CC[C@@]1(C(=O)OC)N[C@H](CN(C)C(=O)Nc2ccc(C)cc2)[C@@H]2C(=O)N(Cc3ccccc3)C(=O)[C@@H]21	.	-14	-27	-1	.	.
O=c1/c(=C/c2ccc(O)c([N+](=O)[O-])c2)sc2nc3ccccc3n12	6	3	-31	4	.	75*
O=C(NN=Cc1ccoc1)c1ccccc1O	.	.	.	.	-6	.
C/C(=N\O)C(C)(C)Nc1ccc(Br)cc1	-2	53*	-18	3	.	-12
CC(/C=C/c1ccc2c(c1)OCO2)=NNC(=O)c1ccncc1	.	.	.	.	3	.
